# High-throughput results as filed in PubChem.
# The list is not random: actives were taken first. Their share in the collection is about 19%.
# HT1080 IDH1KD tx = qHTS for induction of synthetic lethality in tumor cells producing 2HG: qHTS for the HT-1080-IDH1KD cell line; actives 2% (n = 360,000); Potency, µM (top dose mostly 46.1 µM), for the others: at the top dose activity, negative = toxicity, usual class: cytotoxic; HT-1080 IDH1 knockdown viability, ATP luminescence, 48 h;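 also: potency is read from the fitted curve at half-maximal effect; 0% = DMSO wells and -100% = cell-free medium wells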
#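 Assay cells: HT-1080 with IDH1 knockdown, 750 per well, RPMI/5% FBS. Exposure: 48 h at 37 °C following 2 h pre-incubation. Read: CellTiter-Glo luminescence; fitted concentration-response, curve class assigned.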
# DT40 TDP1 no CPT = qHTS for Inhibitors of human tyrosyl-DNA phosphodiesterase 1 (TDP1): qHTS in cells in absence of CPT; DT40 Tdp1-/- hTDP1 cells, no CPT, ATP luminescence, 48 h; Potency, µM (titrated, usually from 46.2 µM), inactives show at the top dose activity change, negative = growth inhibition, hits mostly inhibitors; actives 15% (n = 420,000); also: potency is read from the fitted curve at half-maximal effect; nearly all actives have a fitted effect of over 55% in size
#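 Stably hTDP1-transfected Tdp1-null chicken DT40 cells were treated with library compounds minus camptothecin and grown for at least 48 hr at 37 °C, after which cellular ATP was quantified by luminescence.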
# DT40 TDP1 CPT = qHTS for Inhibitors of human tyrosyl-DNA phosphodiesterase 1 (TDP1): qHTS in cells in presence of CPT. Potency, µM (doses to about 46.2 µM), inactives show at the highest dose activity change, negative = growth inhibition, actives largely listed as inhibitors. chicken DT40 Tdp1-/-;hTDP1 cells + 20 nM CPT, ATP luminescence, 48 h. actives 12% (n = 420,000). AID 686979, 2013; also: potency is read from the fitted curve at half-maximal effect; nearly all actives have a fitted effect of over 55% in size
#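 Chicken DT40 Tdp1-/- cells complemented with human TDP1, 400 cells/well, exposed to compounds plus 20 nM camptothecin for at least 48 h at 37 C; viability read as ATP content by CellTiter-Glo luminescence.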
# HT1080NT lethal = qHTS for induction of synthetic lethality in tumor cells producing 2HG: qHTS for the HT-1080-NT fibrosarcoma cell line | HT-1080-NT fibrosarcoma viability, CellTiter-Glo ATP luminescence, 48 h | Potency, µM (titrated, usually from 46.1 µM), without a hit: at the top dose activity, negative = less viability, hits mostly cytotoxic | AID 686970, 2013 | actives 1.6% (n = 360,000);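 also: NT is the 2HG producing partner of a matched IDH1 knockdown line; potency is read from the fitted curve at half-maximal effect; 0% = DMSO-treated cells and -100% = media-only wells without cells; nearly all actives have a fitted effect of over 55% in size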
#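 Compounds were tested in concentration-response format on HT-1080-NT cells for 48 hours at 37 degrees C. Cell viability came from CellTiter-Glo luminescence; curves were classified by r2, response magnitude and activity.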
# IL-1B inflam inh = qHTS for Inhibitors of Inflammasome Signaling: IL-1-beta AlphaLISA Primary Screen; THP-1 LPS/ATP IL-1B secretion, AlphaLISA, 16 h; hits give low values; activity change, % at 57.5 µM; actives 4.7% (n = 360,000); AID 743279, 2014; in the data active = activity change below about -50%; inconclusive = mostly about -30% to -49%
#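 THP-1 cells pretreated 1 hr with compounds (up to 57.5 uM final), then stimulated with LPS (250 ng/mL final) plus ATP (1.25 mM final); secreted IL-1B measured by AlphaLISA after 16 hr, decreased signal indicating inhibition.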
# Starred values were filed as active, the others as inactive; ? = inconclusive; / = no result shown; ! = a repeat was not active; [ ] = another dose, or the depositor's remark. Unless noted, calls follow the shape of the dose curve; as a rule, active = well fitted curve in the direction sought with a large enough effect; inconclusive = small, poorly fitted or top-dose-only effect, or another doubt; inactive = no such curve, though single readings can be large; an effect the other way counts as inactive or inconclusive. Unless noted, % is scaled to controls: 0 for no effect and ±100 for the full control effect.
SMILES,HT1080 IDH1KD tx,DT40 TDP1 no CPT,DT40 TDP1 CPT,HT1080NT lethal,IL-1B inflam inh
Cc1cc(C)nc(NN2C(=O)/C(=C/c3ccccc3)SC2=S)n1,1.2%,?,-25.5%,7.5%,3.2
CSc1ccccc1NC(=O)c1cc(-c2cccnc2)nc2ccc(Br)cc12,1.6%,20.6µM*,?,-4.2%,?
O=C(OCc1ccc(Br)cc1)c1cccc(S(=O)(=O)N2CCCC2)c1,2.1%,-18.2%,-6.1%,-2.7%,2.0
O=C1/C(=C/c2ccncc2)SC(=S)N1Nc1ccccc1,5.8µM*,?,?,?,/
COC(=O)C(N)Cc1ccc(Cl)cc1 (configuration not stated),6.8%,4.5%,-1.3%,-0.1%,12.3
CCCOc1nc2c(c(=O)n(C)c(=O)n2C)n1Cc1cccc2ccccc12,6.7%,6.51µM*,11.6µM*,9.6%,-15.8
CCOc1cc(NC(=O)c2ccco2)c(OCC)cc1NC(=O)COc1ccccc1C,2.1%,4.11µM*,4.61µM*,6.4%,-9.9
O=C1C(=Cc2ccc(Br)o2)C(=O)c2ccccc21,9.9%,?,23.1µM*,7.9%,5.6
Cc1ccc2cc(CNC(C)CO)c(N3CCC(O)CC3)nc2c1 (configuration not stated),/,-7.3%,0.6%[9.04 µM],/,/
Cc1ncc2c(c1CNC(=O)c1ccccc1F)CCN(C(=O)c1csc(-c3cccs3)n1)C2,/,?,4.5%[9.04 µM],/,/
COc1ccc(NC(=O)Nc2cccs2)cn1,5.9%,18.4µM*,13µM*,11.9%,-6.4
CNC(=O)COc1coc(CN2CCN(c3ccc(F)cc3)CC2)cc1=O,16.4%,25.8%,-2.0%,12.8%,12.3
CC(C)N1CCc2c(sc(NC(=O)c3cc(-c4cccs4)nc4ccccc34)c2C(N)=O)C1,?,9.2µM*,18.4µM*,?,-21.0
COc1ccccc1C(=O)NCC1(N2CCN(C)CC2)CCCCC1,/,-6.5%,-17.1%,/,/
Cc1cccc(Cl)c1NC(=S)NN,2.2%,13µM*,?,3.4%,-7.6
COc1ccc(OC)c(CCNC(=O)CS(=O)(=O)Cc2nc(-c3ccccc3Cl)oc2C)c1,-12.9%,?,?,-13.1%,-52.5*
O=C(/C=C/c1c(F)cccc1Cl)Nc1ncccn1,9.9%,0.4%,0.7%,12.0%,-7.7
Cc1nc2ccn(Cc3ccccc3)c(=O)c2cc1C(=O)N1CCN(c2ccccc2)CC1,-3.6%,-15.8%,-23.5%,?,12.0
CCOC(=O)C1CCN(C2=C(NS(=O)(=O)c3ccc(Br)cc3)C(=O)c3ccccc3C2=O)CC1,-29.4%,?,?,?,12.1
CCOc1ccccc1C(=O)Nc1ccc(S(=O)(=O)Nc2ncccn2)cc1,/,-23.0%,0.7%,/,/
C[C@@H]1CN([C@H](C)CO)C(=O)CCCn2cc(nn2)CO[C@H]1CN(C)C(=O)Nc1ccc(-c2cccs2)cc1,4.2%,-27.6%,-13.5%,1.7%,8.8
Nc1cccc2c1C(=O)N(CCOc1ccccc1F)C2=O,-1.8%,?,-1.9%,-1.3%,34.1
N#CCCN(C(=O)Nc1ccccc1)C1CCCCC1,0.2%,2.9%,1.6%,4.3%,20.8
COc1ccccc1CNC(=O)C(=O)NCC1CCCN1S(=O)(=O)c1cc(C)ccc1C (configuration not stated),-0.9%,?,?,-0.1%,19.3
O=C(c1ccc(F)cc1)C1CCN(C(=O)NCc2ccccc2)CC1,-0.6%,23.1µM*,16.4µM*,-14.5%,-4.7
SMILES,HT1080 IDH1KD tx,DT40 TDP1 no CPT,DT40 TDP1 CPT,HT1080NT lethal,IL-1B inflam inh
Cc1ccc(CCN2CC(C(=O)NC3CCCC3)CC2=O)cc1 (configuration not stated),8.0%,-3.7%,-24.8%,14.9%,-0.9
Cc1ccc(C)c(N2CCN(C(=O)c3ccc4c(c3)c(C)c(C)n4C)CC2)c1,?,16.4µM*,23.1µM*,?,3.0
CC(C)CCCC(C)CCOC(=O)CN1CCCC1 (configuration not stated),23.1%,-13.0%,-1.9%,12.8%,21.0
Cc1nn2c(N3CCN(C)CC3)cc(C(C)(C)C)nc2c1-c1ccccc1,16.4µM*,?,?,20.6µM*,-86.9*
CN1C(=O)/C(=C\c2cc(N=Nc3ccccc3)ccc2O)SC1=S,-7.5%,23.1µM*,20.6µM*,-7.3%,-4.4
CCn1cc(C(=O)NCCC(C)C)c(=O)c2cc(F)c(N3CCN(C(=O)c4ccco4)CC3)cc21,-2.6%,18.4µM*,16.4µM*,-1.2%,-14.6
COc1cccc(/C=N/NC(=O)CSc2ccccc2C)c1OC,0.7%,-15.4%,3.9%,12.8%,18.3
CCOC(=O)Cn1nnnc1C(CC)N(Cc1cccs1)Cc1cc2cc(C)ccc2[nH]c1=O (configuration not stated),-6.7%,?,?,-1.6%,-7.9
CCN(CC(=O)NCc1ccc(F)cc1)S(=O)(=O)c1ccc(C)cc1,4.1%,-2.1%,-20.8%,6.4%,9.3
O=C(CCCC(=O)N1CCN(c2ccc([N+](=O)[O-])cc2)CC1)c1ccccc1,-1.5%,10.3µM*,?,0.9%,?
CSc1ccc(-c2nc3cnccn3c2Nc2ccc3c(c2)OCO3)cc1,?,?,?,?,86.4
COc1ccc(C)cc1NC(=O)CSc1nc2ccccc2nc1N1CCCCC1,-17.9%,?,?,-11.8%,-13.5
